Screens (PubChem)
TRPV1 agonist – HTS Assay for Compounds that Act as Agonists of the Vanilloid Receptor 1; Transient receptor potential cation channel subfamily V member 1 (Homo sapiens), Q8NER1; TRPV1-expressing cells, Fluo-8 calcium influx, agonist mode; activation, % at 8.33 µM; 0.19% of 320,000 active; AID 540275, 2011; in the data active = activation above about 80%; inconclusive = between about 30% and that limit; note: 0% is about no effect
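TRPV1-expressing cells were cultured overnight at 35.5C and loaded with Fluo-8 calcium dye for 40 to 90 min at room temperature. After a 10 s baseline, compound was added and calcium influx was read kinetically for 3 min (ex 480/em 520 nm).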
A-T KAP1 phos – qHTS Assay for Identifying a Potential Treatment of Ataxia-Telangiectasia; F2112 A-T fibroblasts, KAP-1 phosphorylation AlphaLISA; neocarzinostatin DNA damage 30 min before lysis; Potency, µM (doses to about 57.5 µM), inactives show at the top dose activation, most hits filed as activators; 0.19% of 320,000 active; AID 485349, 2010; active = well fitted activation curve with a large enough effect; inconclusive = small, poorly fitted or top-dose-only effect; inactive = no such curve, though single readings can be large or run the other way; note: potency is the fitted concentration of half-maximal effect; % of control where 0% means no effect; nearly all actives have a fitted effect of over 45% in size
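hTERT-immortalized A-T patient fibroblasts (F2112), 500 cells/well in OPTI-MEM, 1% FBS, got compounds for 60 min, then NCS for 30 min at 37C. Lysates were then assayed for phospho-KAP-1 by AlphaLISA (anti-pKAP1 donor, anti-KAP1 acceptor beads), 6 hr at 25C.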
TRPML1 agonist – qHTS for Agonists of the Human Mucolipin Transient Receptor Potential 1 (TRPML1) | AID 624414, 2012 | TRPML1-expressing cells, Ca2+ dye fluorescence, FDSS | activation, % (no concentration beside the values) | 0.12% of 410,000 active; in the data active = activation above about 50%; inconclusive = mostly about 30% to 49%; note: 0% is about no effect
Target sequence (Q9GZU1 whole entry, looked up): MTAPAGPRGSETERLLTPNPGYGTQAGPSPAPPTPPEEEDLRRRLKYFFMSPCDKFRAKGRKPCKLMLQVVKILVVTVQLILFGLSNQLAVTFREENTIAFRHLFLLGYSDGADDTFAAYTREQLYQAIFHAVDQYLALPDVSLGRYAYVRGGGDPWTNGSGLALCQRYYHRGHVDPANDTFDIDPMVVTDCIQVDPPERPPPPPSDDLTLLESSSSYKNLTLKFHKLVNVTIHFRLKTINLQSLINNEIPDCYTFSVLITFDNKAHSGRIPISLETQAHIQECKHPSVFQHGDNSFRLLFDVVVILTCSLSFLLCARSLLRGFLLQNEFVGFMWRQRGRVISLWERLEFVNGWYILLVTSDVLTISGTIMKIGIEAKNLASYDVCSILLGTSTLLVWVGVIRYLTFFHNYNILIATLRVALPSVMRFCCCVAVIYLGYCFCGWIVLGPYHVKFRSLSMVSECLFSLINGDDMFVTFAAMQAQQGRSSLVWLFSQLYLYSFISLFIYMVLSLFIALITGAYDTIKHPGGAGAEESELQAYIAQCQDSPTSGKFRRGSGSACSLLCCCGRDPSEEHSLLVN
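Cells: TRPML1-DL, 1X Tet inducer, ~16 h at 37 degrees C/5% CO2. Dye: ABD Ca8 no-wash + quencher, 45-90 min RT. Read: 10 s baseline, compound add, 110 s agonist phase; 54-4 EC80 (4uM final), 110 s antagonist phase.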
TRPV1 PAM – HTS Assay for Compounds that Act as Potentiators of the Vanilloid Receptor 1 | potentiation, % at 8.33 µM | TRPV1-expressing cells, Fluo-8 calcium influx, capsaicin EC20 potentiation | Transient receptor potential cation channel subfamily V member 1 (Homo sapiens), Q8NER1 | 0.02% of 320,000 active; in the data active = potentiation above about 80%; inconclusive = between about 30% and that limit; note: 0% is about no effect
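Cells expressing TRPV1 were dye-loaded with Fluo-8 and read kinetically: 10 s baseline, 3 min after compound (agonist portion), then 2 min after EC20 capsaicin (allosteric enhancer portion). Calcium-bound dye fluorescence at 480/520 nm.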
TRPML1 blocker – qHTS for Inhibitors of the Human Mucolipin Transient Receptor Potential 1 (TRPML1). Mucolipin-1 (Homo sapiens), Q9GZU1. TRPML1-inducible cells, Ca2+ dye fluorescence, FDSS; stronger effect = lower value; inhibition of EC80 agonist-evoked calcium signal. activity change, negative = inhibition, % (concentration not given with the values). 0.02% of 390,000 active; in the data active = activity change below about -50%; inconclusive = between about -30% and that limit;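 note: stimulus is agonist 54-4 at its EC80 concentration; % is set by controls: 0 for no effect and ±100 for the full control effect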
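TRPML1-DL cells, Tet-induced overnight (~16 h, 37 °C) at 1,500 cells/well, were loaded with Ca8 no-wash dye plus quencher for 45-90 min at room temperature. Compounds were pinned during FDSS kinetic reading; agonist 54-4 at EC80 (4 uM final) then added.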
The depositor's hits bear a star; ? = inconclusive; . = not tested or not shown. A selection: hits, their analogues and other compounds. The true share with any hit is near 0.41%.

SMILES	TRPV1 agonist	A-T KAP1 phos	TRPML1 agonist	TRPV1 PAM	TRPML1 blocker
Cc1nnsc1C(=O)NC1CCCc2c1cnn2-c1ccc(C(C)(C)C)cc1 (centres undefined)	85.2*	-5.6%	-0.2	3.3	-17.2
C[N+]1(CC(=O)c2ccc(I)cc2)CCCc2ccccc21 (centres undefined)	.	.	-0.6	.	.
O=c1c2cc(Br)ccc2nc(-c2ccccc2)n1O	-7.5	0.708µM*	-0.1	?	5.4
Cc1cc(/C=C2\Cc3ccccc3C2=O)c(C)n1-c1ccccc1	86.0*	7.5%	2.5	-1.1	-9.4
COc1ccccc1-[n+]1c(C)cc(/C=C2\Sc3ccccc3N2C)cc1C	?	-45.5%	65.0*	?	-11.9
COc1cc2c(C(=O)O)c(C)n(-c3ccccc3)c2c2ccccc12	?	?	.	-10.4	.
CCC(=O)/C=C1/Sc2ccccc2N1CC	3.6	0.0%	2.0	6.2	-3.5
CCCCCCCCOC(=O)c1nc(Cl)c(Cl)c(N)c1Cl	0.5	31.6µM*	2.1	?	-7.3
O=c1c(O)c(-c2cccs2)oc2ccccc12	?	-4.4%	54.8*	0.1	-3.4
O=C1CCCN1CCCNc1nc(NCc2cccs2)nc2ccsc12	.	.	57.1*	.	.
O=C(NCCCc1ccccc1)c1ccc(F)cc1	87.6*	11.2%	0.5	-27.9	-13.9
Cc1ccc(NC(=O)c2cc(-c3ccc(F)cc3)on2)cc1C	3.5	1.6%	.	-4.9	.
Cc1cnc2ccc(I)cc2c1/C=C/c1ccc(N(C)C)cc1	.	.	3.3	.	.
C[C@@H]1[C@H](c2ccccc2)OCCS(=O)(=O)N1Cc1ccccc1Br	.	.	-0.3	.	.
CC(OC(=O)CC1CCCCC1)C(=O)Nc1ccc(F)cc1 (centres undefined)	83.2*	-0.7%	1.2	-14.6	17.9
CC(=O)c1cccc(NC(=S)NCc2ccccc2)c1	?	19.2%	0.0	1.2	32.8
CCCCCCn1c(=O)[nH]c2nc3cc(N)c(C)cc3nc2c1=O	-1.5	35.1%	69.8*	2.0	-7.8
CCSc1nc2ccccc2n1CC(N)=O	-4.5	-1.8%	0.7	3.6	-15.4
O=C1c2cccc3c(N4CCCCC4)ccc(c23)C(=O)N1CCO	?	13.6%	?	-12.3	-12.6
O=C1c2ccccc2-c2onc3ccc(NCCCn4ccnc4)c1c23	?	1.5%	74.5*	-7.3	5.7
Cc1ccc(NC(=O)CN(C)Cc2cc(=O)n3ccsc3n2)cc1	-0.1	12.6µM*	0.0	-2.9	14.6
Brc1ccc2c(ccc[n+]2CCc2ccccc2)c1	.	.	-0.1	.	.
O=C1/C(=C/c2ccc(N3CCCC3)cc2)NC(=S)N1C1CC1	?	-3.8%	50.1*	-3.6	-8.5
Cc1oc2c(c(C)cc3oc(=O)c(CC(=O)NCC(=O)NCC(=O)O)c(C)c32)c1C	-1.9	5.62µM*	.	4.2	.
COc1cc2c(NC3CCN(C)CC3)nc(N3CCCN(C)CC3)nc2cc1OCCN(C)C	.	.	-0.2	.	.
COc1cc(OC)c(OC)cc1/C=C/c1ccc2ccccc2[n+]1C	.	.	-0.7	.	.
Cc1ccc(S(=O)(=O)N2CCN(c3nc(-n4c(=O)[nH]c5ccccc54)nc4ccccc34)CC2)cc1	.	.	-0.1	.	.
CCOC(=O)/C(=C/C=C1\Sc2cc(C)c(C)cc2N1CC)C(C)=O	105.7*	-4.8%	89.8*	-5.0	-2.6
